Results published in the supplement of paper PMC6555819.

Columns and labels:
Test in all cases: PBM binding z-score (relative to random genomic background probes); higher = stronger binding; sequences stand for … in GC…GCGATTGACAGCGTAGAATGAAGG
[1] = system: FXR:RXRa (NR concentration 270 nM, RXRa partner concentration 90 nM)
In short: (§1)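 Probes were double-stranded and carried 34-nt variable regions with direct-repeat seeds, single-nucleotide variants, half-site ablations and random human genomic background sequences, printed on custom Agilent 4×180K protein-binding microarrays. Arrays were incubated 1 h with ligand-free nuclear receptor dimers in PBS pH 7.4, 2% milk, 0.02% Triton X-100, 1 mM DTT, 0.2 mg/mL BSA and 0.4 mg/ml salmon testes DNA. Antibodies against each partner (one per run) detected binding, and scanned fluorescence was regression-normalized. Binding z-scores use the random background probes as reference.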

[2] = system: LXRa:RXRa (NR concentration 270 nM, RXRa partner concentration 90 nM)
In short: as §1

[3] = system: LXRa homodimer (NR concentration 270 nM)
In short: as §1

[4] = system: LXRb:RXRa (NR concentration 270 nM, RXRa partner concentration 90 nM)
In short: as §1

[5] = system: LXRb homodimer (NR concentration 270 nM)
In short: as §1

[6] = system: PPARa:RXRa (NR concentration 270 nM, RXRa partner concentration 90 nM)
In short: as §1

[7] = system: PPARg:RXRa (NR concentration 180 nM, RXRa partner concentration 90 nM)
In short: as §1

[8] = system: PPARg:RXRa 270nM:90nM, anti-RXR (NR concentration 270 nM, RXRa partner concentration 90 nM)
In short: as §1

[9] = system: PPARg:RXRa 30nM:10nM, anti-RXR (NR concentration 30 nM, RXRa partner concentration 10 nM)
In short: as §1

[10] = system: PPARg:RXRa 90nM:30nM, anti-RXR (NR concentration 90 nM, RXRa partner concentration 30 nM)
In short: as §1

Sequence | PBM binding z-score [1] | PBM binding z-score [2] | PBM binding z-score [3] | PBM binding z-score [4] | PBM binding z-score [5] | PBM binding z-score [6] | PBM binding z-score [7] | PBM binding z-score [8] | PBM binding z-score [9] | PBM binding z-score [10]
CGCCCAAGGTCAGCAGGTCAGTGAAAGCGACGTG | 5.7 | 4.2 | 0.381 | 2.99 | -0.0743 | 4.81 | 3.8 | 4.59 | 1.02 | 2.98
CATACAGGGTCCGCTAGGCCAGAGTAGGGACGGC | -0.192 | -0.435 | -0.418 | -0.869 | -0.218 | -1.11 | 0.155 | -0.418 | -0.876 | -0.844
CCCCGGAGGACAGAAGGTCAGAGCTGTCCGCTTT | 0.952 | 1.41 | 0.417 | 1.09 | -0.645 | 1.87 | -0.0611 | 0.529 | -0.911 | 0.0217
CTAACTAGGTCAAAGGACAGTGAAAGGCGACGTA | 3.68 | 2.75 | 0.132 | 1.85 | -0.0221 | 5.86 | 10.8 | 9.18 | 9.63 | 10.2
CGAACTAGGTCCAAGGACAGTGAAAGGCGACGTA | -0.44 | -0.748 | -0.421 | -0.931 | -1.24 | 0.459 | 1.53 | 2.19 | 0.583 | 1.69
AATACAGGGTCACTTGGCCAGAGTAGGTACGAAT | 6.52 | 5.13 | 1.39 | 4.27 | 1.54 | 5.49 | 5.84 | 5.4 | 2.24 | 4.19
CCTACTGGGCCAAAGGCCATTGATTCCAATGCTC | -0.204 | -0.344 | -0.23 | -0.115 | -0.699 | 3.51 | 7.53 | 7.54 | 6.63 | 7.44
CCTTACGGGTCAAGGTTATATCACGGGTGGTACG | 5.41 | 3.89 | 0.787 | 3.34 | 0.134 | 4.99 | 4.26 | 4.7 | 1.6 | 3.52
TTACAAAGGTGAAAGGTCGTTGATGCACGCCTTG | 5.91 | 4.66 | 0.507 | 4.08 | -0.0513 | 6.21 | 9.23 | 8.27 | 8.34 | 8.62
CCAACTAGGTCATTGACAGGACAGTGAATAGTAA | 4.34 | 3.06 | 0.961 | 2.18 | 0.671 | 3.92 | 5.95 | 5.66 | 2.77 | 5.03
AGAACGAGGGCAATGAGTTCATAGCACGGGTGGC | 1.78 | 2.26 | 1.48 | 1.11 | -0.445 | 2.83 | 2.16 | 1.57 | 0.0417 | 0.912
CGAACTGGGTCACCAGGACAGTGAAGAGGTTGGA | 3.32 | 1.63 | -0.247 | 1.24 | -0.906 | 4.99 | 8.62 | 6.73 | 4.52 | 6.31
AGTCATAGTTCACTAGGTAACGTAAGATTCAGCT | 0.829 | 1.51 | 0.415 | 1.11 | 0.233 | 3.01 | 3.89 | 3.82 | 1.59 | 2.88
CGAACTAGGTCAGAGGACAGTGAAAGGCGACGTA | 1.21 | 0.781 | -0.404 | 0.187 | -0.968 | 3.61 | 8.37 | 6.52 | 6.22 | 7.35
TCTCGGAGGACACGAAAGGGCAGAGCTCGACATC | 0.131 | 0.581 | -0.282 | -0.082 | -0.72 | 0.48 | 0.29 | 0.85 | 1.65 | 1.2
CCTTACAGGTCAAGGTTATAGCACGGGTGGTACG | 6.13 | 4.73 | 2.02 | 3.5 | 1.18 | 5.2 | 4.94 | 4.89 | 1.9 | 3.82
CCAACTAGGTCACCAGGACAGTGAAGAGGTTGGA | 4.24 | 2.6 | 0.434 | 1.91 | 0.121 | 4.66 | 8.3 | 6.53 | 3.83 | 6.09
ATCGAAACGTCGACGAGGTGAGTATACACCGTTT | -0.264 | -0.5 | -0.605 | -0.525 | -0.00441 | -0.269 | 0.855 | -0.111 | -0.111 | -0.157
CGTCAAAGTTCAACTAAGGTAACTTAAAGCACGC | 7.38 | 6.11 | 4.42 | 4.16 | 1.95 | 5.47 | 5.21 | 5.69 | 2.4 | 4.39
TAGCCTAGGTCATTGGGCTAGTATAGTACGCATC | 4.29 | 3.19 | 0.404 | 1.81 | -0.386 | 3.63 | 2.59 | 3.08 | 0.744 | 1.97
CGTCCAAGGTCAATGCGAGGTCAGTGAAAGCATT | 7.21 | 6.04 | 4.28 | 5.1 | 1.25 | 5.46 | 4.59 | 4.98 | 1.48 | 3.65
CGTACTAGGTCAAAGGACAGTGAAAGGCGACGTA | 3.86 | 2.77 | 0.17 | 1.89 | -0.0877 | 4.83 | 9.74 | 7.95 | 8.11 | 9.06
GATACAGAGTCAGCTAGAGGCCAGAGTATGGAAA | -0.527 | -0.699 | -0.703 | -0.919 | -1.16 | -0.619 | 0.312 | -0.242 | -0.296 | -0.352
ATATGTAGGTTAGGGTCATACAGAAAGTAGGGAA | 4.95 | 4.24 | 0.95 | 4.42 | 1.32 | 5.66 | 8.3 | 6.82 | 4.46 | 6.69
CGAACTAGGTCACCAGTACAGTGAAGAGGTTGGA | 3.77 | 2.35 | 0.174 | 1.82 | 0.0155 | 4.77 | 8.77 | 7.17 | 5.27 | 6.88

Sequence | PBM binding z-score [1] | PBM binding z-score [2] | PBM binding z-score [3] | PBM binding z-score [4] | PBM binding z-score [5] | PBM binding z-score [6] | PBM binding z-score [7] | PBM binding z-score [8] | PBM binding z-score [9] | PBM binding z-score [10]
CGTCCAAGGTCAGCAGGTCACTGAAAGCGACGTG | 6.56 | 4.66 | 0.808 | 3.7 | 0.0267 | 5.5 | 5.54 | 5.5 | 1.58 | 4.01
GCTTACGGGTCAAAGGTTACAGCATGAATAGAAT | 8.04 | 5.9 | 0.488 | 6.05 | 0.89 | 7.24 | 12 | 9.99 | 10 | 11.5
CAAACTAGGTCAAAGGTCAAACTCGAGCCAACCA | 8.63 | 7.62 | 6.78 | 7.4 | 3.51 | 7.76 | 14.1 | 11.6 | 13.3 | 13.7
TCTAGTTGGTCATGGAGGTCACACACGACGGGTA | 3.61 | 3.7 | 3.33 | 3.3 | 1.23 | 3.9 | 3.39 | 3.95 | 3.27 | 3.52
ACTAACAGGCCAAGGGTCACTCAAGATTAGTCCG | 2.89 | 3.27 | 0.663 | 3.06 | 0.292 | 4.35 | 6.9 | 6.64 | 4.86 | 6.91
ACTAGGTGGTCAGCTGAGGTCACACACAATTCGG | 3.12 | 3.37 | 2.31 | 3.52 | -0.173 | 3.87 | 2.43 | 2.63 | 0.956 | 2.14
CGTCCAAGGTCATAGGAGGTCACTGAAGACAGAT | 7.73 | 7.6 | 6.16 | 6.62 | 1.26 | 6.26 | 6.52 | 6.6 | 3.16 | 5.31
CTCGAAAGGTCGGTTGAGGTCAGTATACGGATAA | 5.06 | 5.23 | 1.74 | 3.81 | 0.351 | 3.83 | 1.26 | 2.17 | 0.448 | 1.75
CCTCGGAGGACAACAGGAGGTCAAAGCTGCCAGA | 2.61 | 4.28 | 5.15 | 3.51 | 0.0871 | 3.68 | 1.17 | 1.56 | -0.109 | 0.958
ATATGTAGGTTAGGGTCATTAAGAAAGTAGGGAA | 4.6 | 3.41 | 1.04 | 4.44 | 1.52 | 5.58 | 7.9 | 6.59 | 4.1 | 6.14
TATTGTAGATCAAAGGTTAAGAAAGCCGAAGCCT | 1.52 | 2.61 | 0.529 | 2.07 | 0.724 | 4.99 | 8.15 | 8.41 | 7.59 | 9.21
CGAACTAGGTCAAAGGACAGGGAAAGGCGACGTA | 4.04 | 2.31 | -0.139 | 1.77 | -0.371 | 5.35 | 10.4 | 8.79 | 8.45 | 9.16
CGAACTAGGTCACCAGGGCAGTGAAGAGGTTGGA | 3.67 | 2.48 | 0.0109 | 1.52 | -0.639 | 5.2 | 8.69 | 6.86 | 4.52 | 6.42
ATCGAAAGGGCGTGAGGTGAGTATACAGAAAGGC | 0.437 | 0.45 | -0.364 | 0.429 | -0.169 | 1.36 | 0.822 | 0.778 | 0.328 | 0.452
CAATCTAGGTCACGAAAGGTCAAAGTCGAATGAC | 7.83 | 8.36 | 8 | 7.57 | 3.05 | 6.84 | 10.7 | 8.68 | 7.62 | 9.02
CGTCAAAGTTCAAGGCAACGTAACAGAAAGCAGC | 5.83 | 5.32 | 2.35 | 2.97 | 0.47 | 4.47 | 3.88 | 4.87 | 1.54 | 3.53
CCTACTGGGCCAATAAGGTCATTGATGCCGATAA | 2.84 | 2.93 | 1.06 | 3.03 | -0.277 | 4.04 | 2.89 | 3.1 | 0.789 | 2.38
ATATGTAGGTTAGGGTCATGCAGAAAGTAGGGAA | 4.77 | 4.14 | 0.926 | 4.29 | 1.21 | 5.74 | 7.7 | 6.66 | 4.91 | 6.3
CCTACTGGGCCATTCAGAGGTTATTGATCATATG | 0.119 | 0.693 | 0.815 | 0.664 | -0.334 | 1.55 | 0.601 | 1.23 | 0.0553 | 0.458
ATCGAAAGGTCGAAGGAGAGTATACCCACCCGAA | 4.01 | 3.28 | 0.14 | 2.48 | 0.895 | 3.8 | 2.15 | 2.57 | 1.14 | 2.01
CGAACTAGGTCACCAGCACAGTGAAGAGGTTGGA | 4.03 | 2.42 | 0.171 | 1.53 | -0.224 | 5.12 | 8.39 | 7.01 | 4.62 | 6.53
ATATGTAGGTTAGGGTCATTCAGAAAGTAGGGAA | 5.09 | 4.43 | 1.52 | 4.66 | 1.62 | 5.61 | 7.97 | 6.68 | 4.41 | 6.43
CGAACTAGGTCACCAGGACAGTGTAGAGGTTGGA | 4.04 | 2.35 | -0.0613 | 1.77 | -0.589 | 5.08 | 8.54 | 6.85 | 4.68 | 6.46
ATCGAAAGGTCGAAGGTGACTATACCCACCCGAA | 4.54 | 3.72 | 0.344 | 3.07 | 0.925 | 4.92 | 5.16 | 5 | 2.71 | 4.38
